# Screens deposited in PubChem by SRMLSC.
# MK inhibit – blocks S. pneumoniae mevalonate kinase; 0.48% of 65,000 active; purified MK, PK/LDH-coupled NADH absorbance 340 nm; inhibition, % at 10 µM;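 active = ranked among the strongest by inhibition in the single 10 µM screen, a fixed top-ranked set picked for dose follow-up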
# NADH enzymes – inhibitors of enzymes used to reach an NAD/NADH endpoint | coupled PK/LDH NADH assays, four targets | IC50, µM (doses to about 10 µM) | 0.02% of 65,000 active | AID 774;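 active = single-dose screening hits from any of four coupled enzyme assays that gave an IC50 when retested across doses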;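 also: the DPM-DC format reads NADH fluorescence rather than 340 nm absorbance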
# PMK inhibit – blocks S. pneumoniae phosphomevalonate kinase; purified PMK, PK/LDH-coupled NADH absorbance 340 nm; inhibition, % at 10 µM; 0.49% of 65,000 active; AID 539;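 active = top-ranked compounds by inhibition in the single 10 µM screen, taking a fixed number of the strongest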
# Fluor 339 460 – intrinsic fluorescence of library compounds, ex339/em460 – biochemical, MLSMR library, data from DPM-DC assay, artefact control, profiling panel; AID 709; 5.5% of 65,000 active; fluorescence fold increase at 10 µM; compound autofluorescence, ex339/em460 nm, NADH buffer; active compounds read high; 1 = no-compound wells, NADH background;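 active = at 10 µM, mean starting fluorescence two-fold or more over control wells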;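 also: signal is the first read of a kinetic run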
# Abs 340nm – compound absorbs light at 340 nm; fold change at 10 µM; 65,000 tested, under 10 active; compound absorbance at 340 nm, fold over control;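 active = at 10 µM dose, initial 340 nm absorbance at least 2 fold that of control wells; inactive = change under 2 fold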;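 also: initial absorbance extrapolated from kinetic A340 decline of NADH oxidation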
# Spn DPM-DC inh – S. pneumoniae DPM-DC inhibition; 0.49% of 65,000 active; purified DPM-DC, PK/LDH coupled NADH fluorescence; calls only at 10 µM;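 active = the 320 compounds with the highest percent inhibition in the single-dose primary screen, excluding strongly autofluorescent ones, cut at about 32% in these data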;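 also: kinetic rate of NADH fluorescence loss reporting ADP formed by the decarboxylase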
# A number is an active result; n = inactive; x = no result given; + = active, no number. Only some compounds are listed: those with a hit (about 6.8% of all), similar ones and a draw of the others.
SMILES,MK inhibit,NADH enzymes,PMK inhibit,Fluor 339 460,Abs 340nm,Spn DPM-DC inh
C/C=C/Cn1c(N(C)Cc2ccccc2)nc2c1c(=O)[nH]c(=O)n2C,n,n,n,n,n,+
Cc1c(C(=O)NCC2CCCO2)oc2ccc(S(=O)(=O)N3CCCC3)cc12 (configuration not stated),n,n,n,n,n,n
COc1ccc(C(c2nnnn2Cc2cccs2)N2CCN(c3ccccc3F)CC2)cc1 (configuration not stated),n,n,n,n,n,n
O=C(CSc1nnc(-c2cccs2)o1)OCc1ccccc1,n,n,n,n,n,n
O=C(NCc1ccco1)c1cnn2c(C(F)(F)F)cc(-c3cccs3)nc12,n,n,n,2.3,n,n
O=S(=O)(NC1CCCC1)c1cccc(S(=O)(=O)N2CCC(n3nnc4ccccc43)CC2)c1,n,n,n,n,n,n
COC(=O)c1[nH]c2ccc(C)cc2c1NC(=O)CN1CCc2cc(OC)c(OC)cc2C1,n,n,n,2.2,n,n
CCN1CCc2c(sc(N)c2C#N)C1,n,n,n,n,n,n
CCOC(=O)c1[nH]c2ccc(OC)cc2c1NC(=O)OC,n,n,n,3.6,n,x
CC1CCCN(CCCNC(=O)c2coc3nc4ccccc4nc23)C1 (configuration not stated),n,n,n,4.9,n,x
Cc1cc(C)n2nc(S(=O)(=O)NC3CCCCC3)nc2n1,n,n,n,n,n,n
COc1cc(NC(=O)c2cccs2)c(OC)cc1NC(=O)CCn1nnc2ccccc21,n,n,n,n,n,n
COc1ccc(NC(=O)c2oc3ccccc3c2NC(=O)COc2ccccc2OC)c(OC)c1,n,n,n,5,n,x
N#Cc1nc(Cc2cccc3ccccc23)oc1NCc1ccc(F)cc1,n,n,n,n,n,n
CCN(CC)C(=O)c1sc2nc(-c3ccncc3)[nH]c(=O)c2c1C,n,n,n,4.97,n,x
CSc1nc2ccc3nc(NC(=O)c4cccs4)sc3c2s1,n,n,n,4.5,n,x
CCCc1cc(=O)oc2cc3occ(C)c3cc12,n,n,n,2.23,n,x
COc1nc(-c2ccccc2)ccc1-c1noc(-c2cccnc2)n1,n,n,n,3.55,n,x
CCCn1c(=O)n(C)c(=O)c2c3oc(=O)c(NC(=O)c4ccc(F)cc4)cc3[nH]c21,n,n,n,n,n,n
CC1Cn2c(nnc2-c2ccccc2O)S1 (configuration not stated),n,n,n,n,n,n
CCOCc1nc(N)[nH]c(=O)c1Cc1ccc(OC(C)C)cc1,n,n,n,n,n,n
CC(C)NC(=O)CSc1nnc(-c2ccc(S(=O)(=O)N3CCCC3)cc2)n1CC1CCCO1 (configuration not stated),45,n,n,n,n,n
COc1c(F)c(F)c(C(=O)Nc2ccc3oc(-c4ccncc4)nc3c2)c(F)c1F,n,n,n,n,n,n
CC1=Nc2ncnn2C(c2ccccc2)/C1=N\O (configuration not stated),n,n,n,n,n,n
O=C(Nc1ccccc1C(=O)Nc1ccccc1C(=O)NCc1ccco1)c1ccco1,n,n,n,2.31,n,n
SMILES,MK inhibit,NADH enzymes,PMK inhibit,Fluor 339 460,Abs 340nm,Spn DPM-DC inh
O=C(CCc1ccccc1)Nc1cc(Cl)ccc1O,n,n,n,n,n,n
CCn1c(-c2ccc(N(C)C)cc2)nc2ccccc21,n,n,n,3.9,n,x
CCOc1ccc2oc(-c3ccccc3)c(C(=O)O)c2c1,n,n,n,3.9,n,x
CC1(C)CC(=O)c2cc(OCC(=O)NCCN3CCCc4ccccc43)ccc2O1,n,n,n,5,n,x
CCN(CC)S(=O)(=O)c1ccc2c3c(cccc13)C(=O)N2,n,n,n,2.2,n,x
COC(=O)c1[nH]c2ccc(Cl)cc2c1NC(=O)CCN1CCN(C2CCCCC2)CC1,n,n,n,n,n,n
Cn1nnnc1Sc1nc(-c2cccnc2)nc2ccccc12,n,n,n,n,n,n
O=C(NC1=NCCS1)c1nc(-c2ccccc2)n(-c2ccccc2)n1,n,n,n,n,n,n
COc1c(Cl)cc(-c2noc(C)c2C(=O)NC(C)C)cc1Cl,n,n,n,n,n,n
Cn1c2ccccc2c2cc(C(=O)OCC(=O)N3CC(=O)Nc4ccccc43)sc21,n,n,n,2.1,n,x
O=C(O)C1CCN(C(=O)COc2ccc3c4c(c(=O)oc3c2)CCC4)CC1,n,n,n,3.18,n,n
CC(C)Cc1cc(C(=O)O)n[nH]1,n,n,n,2,n,n
O=C(Nc1cc(C(F)(F)F)ccc1N1CCOCC1)C1Cc2ccccc2CN1C(=O)c1ccco1 (configuration not stated),n,n,n,n,n,n
COc1ccccc1C(=O)Nc1ccc2oc(-c3ccc(F)cc3)nc2c1,n,n,n,2.21,n,x
O/N=C1/CCc2cccc3cccc1c23,n,n,n,n,n,n
CC1SC(=NC(=O)c2ccco2)NC1=O (configuration not stated),n,n,26,n,n,n
N#Cc1nc(-c2ccccc2F)oc1N1CCCC1,n,n,n,3.6,n,x
CCCc1cc(=O)oc2cc(OCC(=O)Nc3cc(C)on3)ccc12,n,n,n,3.57,n,n
CC(C)Cc1nc(N2CCOCC2)c(C#N)c2c1COC(C)(C)C2,n,n,n,2.4,n,x
CCc1cc2c3c(c(=O)oc2cc1O)CCCC3,n,n,n,2.17,n,x
CCOC(=O)c1sc2nc(CC(=O)OC)nc(NCC(=O)OC)c2c1C,n,n,n,3.66,n,x
Nc1ccc2[nH]ncc2c1,n,n,n,2.29,n,x
Cc1sc2ncnc(Oc3ccc(-n4ccnc4)cc3)c2c1C,n,n,n,n,n,n
CCCCCCNc1cc2n(c(=O)n1)CCc1cc(OC)c(OC)cc1-2,n,n,n,3.4,n,x
CC(=O)N1CCN(CCN=CC2=C(O)CC(c3cccs3)CC2=O)CC1 (configuration not stated),n,n,n,n,n,n
SMILES,MK inhibit,NADH enzymes,PMK inhibit,Fluor 339 460,Abs 340nm,Spn DPM-DC inh
N#Cc1nc(-c2ccc(F)cc2)oc1N1CCCC1,n,n,n,2.4,n,x
Cc1ccc2nc(Nc3nc(=O)c4ccccc4n3C)nc(C)c2c1,n,n,n,n,n,n
Cc1c(OCc2ccc(C(=O)O)o2)ccc2c3c(c(=O)oc12)CCC3,n,n,n,2.1,n,x
COc1ccc(-c2nc(N3CCCC3)nc3nn4c(C)cc(C)nc4c23)cc1,n,n,n,2.2,n,n
CNC(=O)c1sc2nc(-c3ccc(OC)cc3)cn2c1C,n,n,n,n,n,n
COC(=O)/C(=C1/Oc2cc3c(cc2S1)OCO3)C(F)(F)F,n,n,n,2.2,n,n
Cn1nc(-c2ccc(Cl)cc2)c2cc(C(=O)NCC3CCCO3)sc21 (configuration not stated),n,n,n,2.1,n,x
CCCCCNC(=O)c1ccc2c(=O)n(CC3CCCO3)c(=O)[nH]c2c1 (configuration not stated),n,n,n,2,n,n
